# In PubChem BioAssay AID1159580 (chemical genetic matrix, 2015):
# The campaign covered roughly 5,500 compounds. About 2,000 (36%) were called active. Roughly 18% stayed inconclusive and do not appear here. Cut-off read from the data, not from the text of the source: active = normalized growth mostly below about 0.91 (no sharp cut-off); inconclusive = no clear call, values can overlap the other calls; inactive = mostly above about 0.92. The list shows a part of the results.
# Assay: chemical genetic growth profiling, strain panel (AID 1159580);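 note: tested at 20 µM; growth read once vehicle control cultures reached saturation at 30 °C; 1 = growth at the plate median or of vehicle wells; lower values mean less growth of the strain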
# Conditions: S. cerevisiae deletion strains, growth OD
# [1] = locus YAL013W, strain DEP1, stronger effect = lower value
# [2] = locus YAL040C, strain CLN3, stronger effect = lower value
# [3] = locus YER002W, strain NOP16, stronger effect = lower value
# [4] = locus YMR263W, strain SAP30, stronger effect = lower value
# [5] = locus YNL175C, strain NOP13, stronger effect = lower value
# [6] = locus YNL197C, strain WHI3, stronger effect = lower value
# [7] = locus YNL224C, strain SQS1, stronger effect = lower value
# [8] = locus YOR083W, strain WHI5 (second series), stronger effect = lower value
# [9] = locus YPL241C, strain CIN2, stronger effect = lower value
# [10] = locus YGR078C, strain PAC10, stronger effect = lower value
# [11] = locus YJR075W, strain HOC1, stronger effect = lower value
# [12] = locus YNL153C, strain GIM3, stronger effect = lower value
# [13] = locus YNL322C, strain KRE1, stronger effect = lower value
# [14] = locus YDL101C, strain DUN1, stronger effect = lower value
# [15] = locus YHR030C, strain SLT2, stronger effect = lower value
smiles,measurement,setting,value
CN1CCCC1CCOC(C)(c1ccccc1)c1ccc(Cl)cc1 (stereo not given),normalized growth,[1],0.981 (inactive)
same,normalized growth,[2],0.986 (inactive)
same,normalized growth,"locus YCL061C, strain MRC1 (second series), stronger effect = lower value",0.982 (inactive)
same,normalized growth,"locus YDR363W, strain ESC2, stronger effect = lower value",0.983 (inactive)
same,normalized growth,[3],1 (inactive)
same,normalized growth,"locus YGR229C, strain SMI1, stronger effect = lower value",0.714 (active)
same,normalized growth,[4],0.955 (inactive)
same,normalized growth,[5],0.995 (inactive)
same,normalized growth,[6],1.03 (inactive)
same,normalized growth,[7],1.01 (inactive)
same,normalized growth,[8],0.986 (inactive)
same,normalized growth,[9],0.996 (inactive)
Brc1ccc([C@H]2CN3CCSC3=N2)cc1,normalized growth,[2],1.01 (inactive)
same,normalized growth,[3],1.03 (inactive)
same,normalized growth,[10],1.02 (inactive)
same,normalized growth,[11],0.983 (inactive)
same,normalized growth,[12],0.997 (inactive)
same,normalized growth,[5],1.01 (inactive)
same,normalized growth,[6],1.01 (inactive)
same,normalized growth,[7],1.01 (inactive)
same,normalized growth,[13],0.997 (inactive)
same,normalized growth,[8],1.02 (inactive)
Clc1cc(Cl)cc(C=NCc2ccccc2)c1,normalized growth,"locus YAR019C, strain CDC15, stronger effect = lower value",0.958 (inactive)
same,normalized growth,"locus YBL105C, strain PKC1, stronger effect = lower value",0.946 (inactive)
same,normalized growth,"locus YBR135W, strain CKS1, stronger effect = lower value",0.961 (inactive)
same,normalized growth,"locus YBR136W, strain MEC1, stronger effect = lower value",0.957 (inactive)
same,normalized growth,"locus YBR160W, strain CDC28, stronger effect = lower value",0.955 (inactive)
same,normalized growth,"locus YDL017W, strain CDC7, stronger effect = lower value",0.951 (inactive)
same,normalized growth,"locus YDL028C, strain MPS1, stronger effect = lower value",0.958 (inactive)
same,normalized growth,[14],0.964 (inactive)
same,normalized growth,"locus YDL108W, strain KIN28, stronger effect = lower value",0.964 (inactive)
same,normalized growth,"locus YDL132W, strain cdc53, stronger effect = lower value",0.959 (inactive)
same,normalized growth,"locus YDL214C, strain PRR2, stronger effect = lower value",0.665 (active)
same,normalized growth,"locus YDR052C, strain DBF4, stronger effect = lower value",0.957 (inactive)
same,normalized growth,"locus YDR054C, strain cdc34, stronger effect = lower value",0.95 (inactive)
same,normalized growth,"locus YDR226W, strain ADK1, stronger effect = lower value",0.957 (inactive)
same,normalized growth,"locus YDR477W, strain SNF1, stronger effect = lower value",0.621 (active)
same,normalized growth,"locus YER123W, strain YCK3, stronger effect = lower value",0.364 (active)
same,normalized growth,"locus YER133W, strain GLC7, stronger effect = lower value",0.625 (active)
same,normalized growth,"locus YFL009W, strain cdc4, stronger effect = lower value",0.961 (inactive)
same,normalized growth,"locus YFL029C, strain CAK1, stronger effect = lower value",0.961 (inactive)
same,normalized growth,"locus YFR003C, strain YPI1, stronger effect = lower value",0.95 (inactive)
same,normalized growth,"locus YFR019W, strain FAB1, stronger effect = lower value",0.501 (active)
same,normalized growth,"locus YFR028C, strain CDC14, stronger effect = lower value",0.967 (inactive)
same,normalized growth,"locus YGR040W, strain KSS1, stronger effect = lower value",0.681 (active)
same,normalized growth,"locus YGR052W, strain FMP48, stronger effect = lower value",0.627 (inactive)
same,normalized growth,"locus YGR092W, strain DBF2, stronger effect = lower value",0.222 (active)
same,normalized growth,[15],0.322 (active)
same,normalized growth,"locus YHR079C, strain IRE1, stronger effect = lower value",0.27 (active)
same,normalized growth,"locus YHR082C, strain KSP1, stronger effect = lower value",0.616 (inactive)
same,normalized growth,"locus YHR205W, strain SCH9, stronger effect = lower value",0.621 (inactive)
same,normalized growth,"locus YIL147C, strain SLN1, stronger effect = lower value",0.947 (inactive)
same,normalized growth,"locus YJL095W, strain BCK1, stronger effect = lower value",0.375 (active)
same,normalized growth,"locus YJL128C, strain PBS2, stronger effect = lower value",0.93 (inactive)
same,normalized growth,"locus YJL157C, strain FAR1, stronger effect = lower value",0.458 (active)
same,normalized growth,"locus YJR016C, strain ILV3, stronger effect = lower value",0.961 (inactive)
same,normalized growth,"locus YJR066W, strain TOR1 (second series), stronger effect = lower value",0.585 (active)
same,normalized growth,"locus YJR066W, strain TOR1, stronger effect = lower value",0.433 (active)
same,normalized growth,"locus YKL048C, strain ELM1, stronger effect = lower value",0.722 (active)
same,normalized growth,"locus YKL067W, strain YNK1, stronger effect = lower value",0.58 (active)
same,normalized growth,"locus YKL101W, strain HSL1, stronger effect = lower value",0.692 (active)
same,normalized growth,"locus YKL193C, strain SDS22, stronger effect = lower value",0.956 (inactive)
same,normalized growth,"locus YKL203C, strain TOR2, stronger effect = lower value",0.691 (active)
same,normalized growth,"locus YLR113W, strain HOG1, stronger effect = lower value",0.375 (active)
same,normalized growth,"locus YLR133W, strain CKI1, stronger effect = lower value",0.525 (active)
same,normalized growth,"locus YLR403W, strain SFP1, stronger effect = lower value",0.479 (active)
same,normalized growth,"locus YML070W, strain DAK1, stronger effect = lower value",0.428 (active)
same,normalized growth,"locus YMR001C, strain CDC5, stronger effect = lower value",0.947 (inactive)
same,normalized growth,"locus YMR205C, strain PFK2 (second series), stronger effect = lower value",0.652 (active)
same,normalized growth,"locus YMR277W, strain FCP1, stronger effect = lower value",0.966 (inactive)
same,normalized growth,"locus YNL006W, strain LST8, stronger effect = lower value",0.95 (inactive)
same,normalized growth,"locus YNL020C, strain ARK1, stronger effect = lower value",0.452 (active)
same,normalized growth,"locus YNL161W, strain CBK1, stronger effect = lower value",0.95 (inactive)
same,normalized growth,"locus YNL183C, strain NPR1, stronger effect = lower value",0.549 (active)
same,normalized growth,"locus YNL207W, strain RIO2, stronger effect = lower value",0.963 (inactive)
same,normalized growth,"locus YNL222W, strain SSU72, stronger effect = lower value",0.963 (inactive)
same,normalized growth,"locus YNL307C, strain MCK1 (second series), stronger effect = lower value",0.489 (active)
same,normalized growth,"locus YOL078W, strain AVO1, stronger effect = lower value",0.965 (inactive)
same,normalized growth,"locus YOL136C, strain PFK27, stronger effect = lower value",0.328 (active)
same,normalized growth,"locus YOR061W, strain CKA2, stronger effect = lower value",0.441 (active)
same,normalized growth,"locus YOR119C, strain RIO1, stronger effect = lower value",0.744 (inactive)
same,normalized growth,"locus YOR231W, strain MKK1, stronger effect = lower value",0.364 (active)
same,normalized growth,"locus YOR329C, strain SCD5, stronger effect = lower value",0.946 (inactive)
same,normalized growth,"locus YPL031C, strain PHO85, stronger effect = lower value",0.589 (active)
same,normalized growth,"locus YPL153C, strain RAD53, stronger effect = lower value",0.534 (active)
same,normalized growth,"locus YPL204W, strain HRR25, stronger effect = lower value",0.489 (active)
same,normalized growth,"locus YPL209C, strain IPL1, stronger effect = lower value",0.957 (inactive)
same,normalized growth,"locus YPL256C, strain CLN2, stronger effect = lower value",0.303 (active)
same,normalized growth,"locus YPR025C, strain CCL1, stronger effect = lower value",0.953 (inactive)
same,normalized growth,"locus YPR106W, strain ISR1, stronger effect = lower value",0.959 (inactive)
same,normalized growth,"locus YPR111W, strain DBF20, stronger effect = lower value",0.957 (inactive)
same,normalized growth,"strain NNK1, stronger effect = lower value",0.959 (inactive)
same,normalized growth,"strain TSCII, stronger effect = lower value",0.954 (inactive)
Brc1cccc(C=NCc2ccccc2)c1,normalized growth,[1],0.87 (active)
same,normalized growth,"locus YBR229C, strain ROT2, stronger effect = lower value",0.843 (active)
same,normalized growth,[14],0.888 (active)
same,normalized growth,"locus YDL134C, strain PPH21, stronger effect = lower value",0.765 (active)
same,normalized growth,"locus YDR150W, strain NUM1, stronger effect = lower value",0.932 (inactive)
same,normalized growth,"locus YEL061C, strain CIN8, stronger effect = lower value",0.621 (active)
same,normalized growth,[10],0.847 (active)
same,normalized growth,[15],0.198 (active)
same,normalized growth,"locus YHR087W, strain rtc3, stronger effect = lower value",0.788 (active)
same,normalized growth,"locus YJL187C, strain SWE1, stronger effect = lower value",0.848 (active)
same,normalized growth,"locus YJR043C, strain POL32, stronger effect = lower value",0.954 (inactive)
same,normalized growth,[11],0.719 (active)
same,normalized growth,"locus YLR039C, strain RIC1, stronger effect = lower value",0.242 (active)
same,normalized growth,"locus YLR058C, strain SHM2 (second series), stronger effect = lower value",0.961 (inactive)
same,normalized growth,"locus YLR085C, strain ARP6, stronger effect = lower value",0.333 (active)
same,normalized growth,"locus YLR262C, strain YPT6, stronger effect = lower value",0.23 (active)
same,normalized growth,"locus YML094W, strain GIM5, stronger effect = lower value",0.656 (active)
same,normalized growth,"locus YMR219W, strain ESC1, stronger effect = lower value",0.92 (active)
same,normalized growth,[4],0.883 (active)
same,normalized growth,"locus YNL128W, strain TEP1, stronger effect = lower value",0.829 (active)
same,normalized growth,[12],0.921 (active)
same,normalized growth,"locus YNL298W, strain CLA4 (second series), stronger effect = lower value",0.664 (active)
same,normalized growth,[13],0.983 (inactive)
same,normalized growth,"locus YNR030W, strain Alg12, stronger effect = lower value",0.761 (active)
same,normalized growth,"locus YPL055C, strain LGE1, stronger effect = lower value",0.825 (inactive)
same,normalized growth,[9],0.663 (active)
same,normalized growth,"locus YPR135W, strain CTF4, stronger effect = lower value",0.366 (active)
